Bioassay records deposited in PubChem by Broad Institute.
PDI turbidity: inhibitors of human PDI, primary screen, biochemical, turbidity, single point, plate reader. Protein disulfide-isomerase (Homo sapiens), P07237. inhibition, % at 10 µM. PDI insulin aggregation turbidity, A650, 90 min. 0.052% of 350,000 active;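 active = mean inhibition across replicates of 30% or more, whatever share of single replicates reach that level; inconclusive = mean inhibition below 30% while every single replicate reaches 30%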
Rtt109 Vps75: inhibitors of C. albicans Rtt109/Vps75 HAT, primary screen, biochemical, ThioGlo CoA-SH fluorescence, plate reader; Histone acetyltransferase RTT109 (Candida albicans (strain SC5314 / ATCC MYA-2876)), …; purified Rtt109/Vps75, 4 h; inhibition, % at 34.9 µM; 0.16% of 330,000 active; AID 540336, 2011;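 active = inhibition of at least 50% in every replicate; inconclusive = best replicate reaches 50% inhibition but some replicates fall short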
DENV2 CPE rescue: inhibitors of DENV2 cytopathic effect, primary screen, cell-based, plate reader, single concentration | CPE inhibition, % at 9.99 µM | DENV2-infected cells, cytopathic effect rescue | 1.7% of 350,000 active | AID 651640, 2012; in the data active = CPE inhibition above about 20%, passing the limit was not always enough; inconclusive = no clear call, values can overlap the other calls; tested in BHK-21 cells;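 also: 0% = median of neutral control wells and 100% = median of positive control wells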
SIRT5 inh: SIRT5 desuccinylase inhibitors, primary screen, biochemical, fluorescence imaging, single point, set 5 | NAD-dependent protein deacylase sirtuin-5, mitochondrial (Homo sapiens), Q9NXA8 | Purified SirT5, succinyl-peptide AMC, trypsin-coupled fluorescence | inhibition, % at 15 µM | 1.1% of 330,000 active; in the data active = inhibition above about 15%; inconclusive = no clear call, values can overlap the other calls
ERp5 block: inhibitors of ERp5-driven insulin aggregation, primary screen, biochemical, turbidity, absorbance 650 nm, single point. 0.05% of 350,000 active. 90 min. inhibition, % at 9.99 µM. Protein disulfide-isomerase A6 (Homo sapiens), Q15084;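 active = mean replicate inhibition above about 25%, with every replicate also reaching it, limit read from the data, passing the limit was not always enough; inconclusive = only one of those two criteria met; inactive = neither criterion met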
Target sequence (Q15084 whole entry, looked up): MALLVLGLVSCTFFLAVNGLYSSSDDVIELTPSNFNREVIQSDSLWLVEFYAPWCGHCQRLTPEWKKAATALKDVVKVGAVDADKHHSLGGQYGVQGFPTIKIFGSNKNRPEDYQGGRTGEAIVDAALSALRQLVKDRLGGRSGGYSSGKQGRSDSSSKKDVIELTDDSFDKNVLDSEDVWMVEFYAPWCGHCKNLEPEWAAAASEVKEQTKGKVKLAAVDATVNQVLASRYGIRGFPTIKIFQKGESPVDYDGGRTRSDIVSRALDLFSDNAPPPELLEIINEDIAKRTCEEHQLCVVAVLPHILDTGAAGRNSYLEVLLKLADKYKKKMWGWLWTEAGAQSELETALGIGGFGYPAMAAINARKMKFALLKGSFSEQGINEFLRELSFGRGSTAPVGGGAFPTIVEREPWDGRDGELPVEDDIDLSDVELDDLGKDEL
* marks the source's active call; other numbers are inactive results; ? = inconclusive; . = not tested or not shown. An excerpt weighted towards active compounds, which were near 2.3% of everything screened.

SMILES	PDI turbidity	Rtt109 Vps75	DENV2 CPE rescue	SIRT5 inh	ERp5 block
CCCC(=O)Nc1ccc2c(c1)C(=O)N(C)[C@@H]1CC[C@H](CC(=O)NCCCN(C)C)O[C@@H]1CO2	.	.	5	-6	10
COC(=O)C1=C(C)N(Cc2ccccc2C(F)(F)F)C(=NCc2ccccc2)NC1c1ccc(C(F)(F)F)cc1 (configuration not stated)	.	.	0	-1	-3
C[C@@H]1CN([C@@H](C)CO)C(=O)c2cc(NC(=O)c3ccccc3)ccc2O[C@@H](C)CCCCO[C@@H]1CN(C)C(=O)C1CCCCC1	.	.	0	4	-3
CS(=O)(=O)N1CC2(C1)[C@H](c1ccccc1)[C@@H](CO)N2CCC(F)(F)F	.	.	-3	-5	2
CNC[C@@H]1Oc2ccc(NS(=O)(=O)c3ccc(C)cc3)cc2CC(=O)N([C@@H](C)CO)C[C@H]1C	.	.	13	-5	-1
Cc1cccc(-c2ccc([C@@H]3[C@@H](CO)N4CCCCN(S(=O)(=O)c5cccc(C)c5)C[C@H]34)cc2)c1	.	.	-7	8	2
CC(=O)N(c1ccc2oc(=O)sc2c1)S(=O)(=O)c1ccc(C(=O)O)cc1	9	4	8	20*	1
O=C(C[C@@H]1C[C@H]2c3cc(NC(=O)NC4CCCC4)ccc3O[C@H]2[C@@H](CO)O1)NC1CCCC1	.	.	16	-2	-1
CC(=O)OCO/N=[N+](\[O-])N1CCCC1	.	.	24*	0	-2
CCCNC(=O)C[C@@H]1C[C@H]2c3cc(NC(=O)CN(C)C)ccc3O[C@H]2[C@@H](CO)O1	.	.	65*	.	.
N#C[C@@H]1[C@@H](c2ccccc2-c2ccccc2)[C@H](CO)N1C(=O)Cc1cccnc1	.	.	0	1	0
COC(=O)C[C@@H]1CC[C@@H]2[C@H](COC[C@@H](O)CN2CCC(F)(F)F)O1	.	.	3	.	.
C[C@@H]1CN([C@@H](C)CO)S(=O)(=O)c2ccc(C3=CCCCC3)cc2O[C@H]1CN(C)C(=O)C1CCC1	.	.	8	4	8
COCCNC(=O)C[C@H]1C[C@@H]2c3cc(NC(=O)NC4CCCC4)ccc3O[C@@H]2[C@@H](CO)O1	.	.	-5	1	18
C[C@H]1CCCCO[C@H](CN(C)CC2CC2)[C@@H](C)CN([C@@H](C)CO)C(=O)c2cc(NS(=O)(=O)c3ccccc3)ccc2O1	.	.	3	4	6
C[C@@H]1CCCCO[C@H](CN(C)C(=O)C2CCCCC2)[C@@H](C)CN([C@@H](C)CO)C(=O)c2cc(NS(=O)(=O)c3ccc(F)cc3)ccc2O1	.	.	2	17*	3
COc1cccc(S(=O)(=O)Nc2ccc3c(c2)C(=O)N(C)C[C@@H](OC)[C@@H](C)CN[C@H](C)CO3)c1	.	.	22*	-3	4
C[C@H]1CN([C@@H](C)CO)C(=O)c2cc(NC(=O)NC3CCCCC3)ccc2O[C@@H]1CN(C)Cc1ccncc1	.	.	-6	-3	-3
N=c1n(CCN2CCCCC2)c2ccccc2n1CC(O)c1ccc(Cl)c(Cl)c1 (configuration not stated)	11	58*	.	.	.
O=C(C[C@H]1CC[C@@H](NC(=O)C2CCOCC2)[C@@H](CO)O1)Nc1ccccc1	.	.	11	-3	-1
CCC(=O)N1CC2(CCN(Cc3ccc(Cl)cc3)CC2)c2c([nH]c3cc(OC)ccc23)[C@@H]1CO	.	.	-9	.	.
O=C(C[C@@H]1CC[C@H]2NC[C@H](O)COC[C@@H]2O1)Nc1nccs1	.	.	-2	.	.
CN(C)C(=O)C[C@@H]1CC[C@H]2[C@@H](COC[C@@H](O)CN2C(=O)c2ccncc2)O1	.	.	3	.	.
C[C@@H]1CCCCO[C@H](CN(C)C(=O)Cc2ccccc2)[C@@H](C)CN([C@@H](C)CO)C(=O)c2cc(NS(=O)(=O)c3cccs3)ccc2O1	.	.	-9	-5	-6
C[C@H](CO)N1C[C@H](C)[C@H](CN(C)Cc2ccc(-c3ccccc3)cc2)Oc2ccc(NC(=O)CCCCCC(=O)Nc3ccccc3N)cc2C1=O	.	.	32*	23*	8
SMILES	PDI turbidity	Rtt109 Vps75	DENV2 CPE rescue	SIRT5 inh	ERp5 block
O=C(O)c1cccc(-c2ccc(/C=c3/sc4nc5ccccc5n4c3=O)o2)c1	-7	4	-2	30*	3
CCC(=O)N1CC2(C1)[C@@H](c1ccccc1)[C@H](CO)N2C(=O)c1cccnc1	.	.	72*	1	-1
O=C(O)c1ccc(/C=C2/SC(=S)N(Cc3ccccc3)C2=O)cc1	-2	-3	-5	-1	3
C[C@H]1CN([C@@H](C)CO)C(=O)c2cc(C#CCN(C)C)cnc2O[C@H]1CN(C)C(=O)c1cccc(F)c1	.	.	34*	-1	3
COc1cccc(-c2ccc3n(c2=O)C[C@@H]2[C@@H](CO)[C@H](C(=O)N(C)C)[C@H]3N2CC2CC2)c1	.	.	5	-8	6
COc1ccc2c3c([nH]c2c1)[C@@H](CO)N(C(=O)c1ccccn1)CC31CN(C(=O)C2CCC2)C1	.	.	-6	3	-3
NC(=O)c1ccc(-c2ccccc2F)cc1	-10	-3	3	-3	4
O=C(c1ccccc1)N1[C@H](CO)[C@H](c2ccccc2)C12CN(CCC(F)(F)F)C2	.	.	20*	-5	0
CCN(C[C@H]1N[C@@](Cc2ccccc2)(C(=O)OC)[C@H]2C(=O)N(Cc3ccccc3)C(=O)[C@@H]12)C(=O)NC(C)C	19	-3	8	1	-4
CN1CCCC1CCNc1ccc2sc3ccccc3c(=O)c2c1 (configuration not stated)	-4	20	27*	.	-4
O=C(NCCN=C1NS(=O)(=O)c2ccccc21)c1ccco1	-2	6	.	20*	7
Oc1cc(O)c(CN2CCOCC2)cc1CN1CCOCC1	-2	101*	4	-7	4
C[C@@H]1CN([C@H](C)CO)C(=O)Cc2cc(NS(=O)(=O)c3ccc(F)cc3)ccc2O[C@H]1CN(C)Cc1ccc(C(F)(F)F)cc1	.	.	-12	23*	-3
CC(C)CC#Cc1ccc2c(c1)O[C@H](CN(C)C(=O)c1ccccc1)[C@H](C)CN([C@H](C)CO)S2(=O)=O	.	.	-11	15*	5
C[C@H](CO)N1C[C@H](C)[C@@H](CN(C)C(=O)C2CCC2)Oc2ncc(C#CCc3ccccc3)cc2C1=O	.	.	60*	-3	4
COc1ccc(Cl)cc1NC(=O)CN(C)C(=O)C1COc2ccccc2O1 (configuration not stated)	-4	-5	73*	1	-6
COC(=O)c1cccc(N2C(=O)C(Cl)=C(N3CCOCC3)C2=O)c1	2	115*	.	.	.
Cc1noc(C)c1NC(=O)N(C)C[C@@H]1OCCCC[C@H](C)Oc2ccc(NC(=O)C3CCCCC3)cc2C(=O)N([C@@H](C)CO)C[C@@H]1C	.	.	14	0	8
CC(=O)Nc1scc(C)c1-c1nc2ccccc2s1	-6	2	50*	2	2
